Where “and” joins values, the source holds several entries; their conditions need not be identical. Identical values can stand only once. The panel holds about 83,000 compounds, 20% with a hit somewhere; the sample as a whole holds those more often.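 How to read the values: 0–100, growth inhibition (40 = 60% inhibited); 0, no net growth; -100 to 0, cell death (-40 = 40% of starting cells died; -100 = all dead).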 Calls of active or inactive are those of the source. How the source made its calls: active means growth percent below 10; inactive means the rest.
Tests used:
Test in all cases: NCI-60 one-dose screen, 48 h (100 = growth as untreated, 0 = no growth, -100 = all killed)
Conditions in all cases: 10 µM unless noted
HL-60(TB) leukemia = system: HL-60(TB) leukemia
HCT-15 colon = system: HCT-15 colon
HT29 colon = system: HT29 colon
SNB-75 CNS = system: SNB-75 CNS
SNB-19 CNS = system: SNB-19 CNS
PC-3 prostate = system: PC-3 prostate
SK-MEL-5 melanoma = system: SK-MEL-5 melanoma
UACC-62 melanoma = system: UACC-62 melanoma
LOX IMVI melanoma = system: LOX IMVI melanoma
SK-MEL-28 melanoma = system: SK-MEL-28 melanoma
SN12C renal = system: SN12C renal
UO-31 renal = system: UO-31 renal
CAKI-1 renal = system: CAKI-1 renal
A498 renal = system: A498 renal
CCRF-CEM leukemia = system: CCRF-CEM leukemia
U251 CNS = system: U251 CNS
SK-MEL-2 melanoma = system: SK-MEL-2 melanoma
EKVX NSCLC = system: EKVX NSCLC
TK-10 renal = system: TK-10 renal
ACHN renal = system: ACHN renal

Row | SMILES | growth (HL-60(TB) leukemia) | growth (HCT-15 colon) | growth (HT29 colon) | growth (SNB-75 CNS) | growth (SNB-19 CNS) | growth (PC-3 prostate) | growth (SK-MEL-5 melanoma) | growth (UACC-62 melanoma) | growth (LOX IMVI melanoma) | growth (SK-MEL-28 melanoma) | growth (SN12C renal) | growth (UO-31 renal) | growth (CAKI-1 renal) | growth (A498 renal) | growth (CCRF-CEM leukemia) | growth (U251 CNS) | growth (SK-MEL-2 melanoma) | growth (EKVX NSCLC) | growth (TK-10 renal) | growth (ACHN renal)
1 | Cc1ccc(NC(=O)c2cc3ccccc3cc2O)c(C)c1 | 54.3% (inactive) | – | – | – | – | – | – | – | – | – | – | – | – | – | – | – | – | – | – | –
2 | CN1CCC2(CC1)C(C#N)C(=O)NC(=O)C2C#N (stereo unspecified) | 107% (inactive) | 98.4% (inactive) | 118% (inactive) | 76.4% (inactive) | 99% (inactive) | 101% (inactive) | 102% (inactive) | 101% (inactive) | 100% (inactive) | 95.1% (inactive) | 105% (inactive) | 91.9% (inactive) | 92% (inactive) | 95.8% (inactive) | 104% (inactive) | – | – | – | – | –
3 | Oc1cc(N2CC2)c(O)cc1N1CC1 | 16.1% (inactive) | – | 1.49% (active) | – | 26.8% (inactive) | – | -95% (active) | -67.2% (active) | 1.44% (active) | -50.9% (active) | 12.7% (inactive) | -36.6% (active) | -1.5% (active) | -75.2% (active) | 24.7% (inactive) | -2.16% (active) | -37.5% (active) | 58.4% (inactive) | -7.44% (active) | 2.38% (active)
4 | NC(=O)Oc1cc(OC(N)=O)cc(N(CCCl)CCCl)c1 | 15.1% (inactive) | 68.9% (inactive) | 64.1% (inactive) | 49.2% (inactive) | 74.6% (inactive) | 71.7% (inactive) | 73.3% (inactive) | 46.2% (inactive) | 42.6% (inactive) | 82.5% (inactive) | 37.5% (inactive) | 34.5% (inactive) | -24.7% (active) | 77.6% (inactive) | 13.4% (inactive) | – | 93.2% (inactive) | – | 103% (inactive) | 15.7% (inactive)
5 | OC[C@@H](O)[C@@H](O)CO | 92.4% (inactive) | – | – | – | – | – | – | – | – | – | – | – | – | – | – | – | – | – | – | –
6 | N#CC(C#N)=Cc1cccc(F)c1 | 97.2% (inactive) | 105% (inactive) | 104% (inactive) | – | 100% (inactive) | 100% (inactive) | 101% (inactive) | 98.2% (inactive) | 98.9% (inactive) | 111% (inactive) | 101% (inactive) | 95.9% (inactive) | 99.6% (inactive) | 102% (inactive) | 101% (inactive) | 103% (inactive) | 112% (inactive) | 102% (inactive) | – | 106% (inactive)
7 | c1ccc2nc(-c3ccc4ccccc4n3)ccc2c1 | 101% (inactive) | – | – | – | – | – | – | – | – | – | – | – | – | – | – | – | – | – | – | –
8 | CN(N)/N=N/c1nc[nH]c1[N+](=O)[O-] | – | – | – | – | – | – | – | 21.2% [100 µM] (inactive) and -39.8% [100 µM] (active) | – | – | – | – | – | – | – | – | – | – | 79.1% [100 µM] (inactive) and 9.85% [100 µM] (active) | –
9 | O=[N+]([O-])c1cc(Cl)c(Cl)c([N+](=O)[O-])c1Cl | 22.2% (inactive) | -18.5% (active) | 29.9% (inactive) | – | 103% (inactive) | 66.8% (inactive) | 79.1% (inactive) | 86% (inactive) | -26.2% (active) | 103% (inactive) | 23.1% (inactive) | 5.47% (active) | -71.5% (active) | 108% (inactive) | 15% (inactive) | 78.7% (inactive) | 116% (inactive) | 122% (inactive) | 80.7% (inactive) | -30.1% (active)
10 | O=C1C(=C(O)c2ccccc2)C(=O)c2ccccc21 | 97.6% (inactive) | – | – | – | – | – | – | – | – | – | – | – | – | – | – | – | – | – | – | –
11 | Nc1nc(=S)nc(N)[nH]1 | 92.6% (inactive) | 101% (inactive) | 104% (inactive) | – | 97.2% (inactive) | – | 103% (inactive) | 101% (inactive) | – | 100% (inactive) | 80.5% (inactive) | 74.1% (inactive) | 101% (inactive) | 98.4% (inactive) | – | 97% (inactive) | 101% (inactive) | 92.9% (inactive) | 136% (inactive) | 103% (inactive)
12 | CC1CCNC(C)C1 (stereo unspecified) | 113% (inactive) | – | – | – | – | – | – | – | – | – | – | – | – | – | – | – | – | – | – | –
13 | O=C1C=CC(=O)N1CO | -11.7% (active) | – | – | – | – | – | – | – | – | – | – | – | – | – | – | – | – | – | – | –
14 | CC1(C)N=C(N)N=C(N)N1c1ccc(CCC(=O)Nc2ccc(S(=O)(=O)F)cc2)cc1 | 18.8% (inactive) | 46.2% (inactive) | 9.44% (active) | 51.8% (inactive) | 55% (inactive) | – | 34.8% (inactive) | 26.2% (inactive) | 15.8% (inactive) | 52% (inactive) | 33.4% (inactive) | 82.3% (inactive) | 28.8% (inactive) | 60.3% (inactive) | 18.9% (inactive) | – | 50.4% (inactive) | – | 24.3% (inactive) | 64.5% (inactive)
15 | CNC(=O)O/N=C(\SC)C(=O)N(C)C | 88.9% (inactive) | 105% (inactive) | – | 101% (inactive) | 106% (inactive) | 85% (inactive) | 109% (inactive) | 111% (inactive) | 90.4% (inactive) | 113% (inactive) | 104% (inactive) | 93.1% (inactive) | 107% (inactive) | 95.8% (inactive) | 92.2% (inactive) | 101% (inactive) | – | 112% (inactive) | 103% (inactive) | 101% (inactive)
16 | CC1(C)CN=C(NN=C(/C=C/c2ccc(C(F)(F)F)cc2)/C=C/c2ccc(C(F)(F)F)cc2)NC1 | -59.7% (active) | -72% (active) | -83.2% (active) | -88.6% (active) | 37.9% (inactive) | 24.7% (inactive) | – | -83.8% (active) | – | -90.9% (active) | -74.3% (active) | 8.51% (active) | -76.9% (active) | 2.54% (active) | -24.9% (active) | – | – | – | -17.9% (active) | -84.2% (active)
17 | O=S1(=O)OCCO1 | 98.6% (inactive) | 99% (inactive) | 107% (inactive) | 90.5% (inactive) | – | 99.9% (inactive) | 101% (inactive) | 87.4% (inactive) | – | 100% (inactive) | 93.3% (inactive) | – | 89.5% (inactive) | 99% (inactive) | 94.6% (inactive) | 105% (inactive) | – | 100% (inactive) | 98.5% (inactive) | –
18 | CCCC[C@@H]1CCN2C[C@@H](O)[C@@H](O)[C@@H]2[C@H]1O | – | – | – | – | – | – | – | 111% [100 µM] (inactive) and 89.9% [100 µM] (inactive) | – | – | – | – | – | – | – | – | – | – | – | –
19 | COc1cc2c(cc1OC)[C@@H]1C(=O)c3ccc4c(c3O[C@@H]1CO2)C[C@H](C(C)C)O4 | 19% (inactive) | 79.1% (inactive) | 83.1% (inactive) | 90.1% (inactive) | – | – | 17.9% (inactive) | 66.7% (inactive) | 53% (inactive) | 98.5% (inactive) | 86.9% (inactive) | 46.1% (inactive) | 45.1% (inactive) | 86.8% (inactive) | 42.6% (inactive) | 57.8% (inactive) | 91% (inactive) | 26.7% (inactive) | 70.3% (inactive) | 59.3% (inactive)
20 | C[C@H](O)CCC(=O)c1ccoc1 | 99.4% (inactive) | 110% (inactive) | 106% (inactive) | – | 100% (inactive) | 95.7% (inactive) | 99.9% (inactive) | 96% (inactive) | 95.5% (inactive) | 115% (inactive) | 96.9% (inactive) | 98.9% (inactive) | 101% (inactive) | 103% (inactive) | 98.1% (inactive) | 102% (inactive) | 110% (inactive) | 104% (inactive) | 103% (inactive) | –
21 | NNC(=S)N/N=C(\C(=O)Nc1cccc(O)c1)C1C(=O)NC(=S)NC1=O | – | – | – | – | – | – | – | 90.4% [100 µM] (inactive) and 91% [100 µM] (inactive) | – | – | – | – | – | – | – | – | – | – | 132% [100 µM] (inactive) and 93% [100 µM] (inactive) | –
22 | O=[N+]([O-])c1ccc(CI)cc1 | 64.4% (inactive) | 8.86% (active) | 47.8% (inactive) | 96.4% (inactive) | 106% (inactive) | 95.6% (inactive) | – | 79.6% (inactive) | – | 104% (inactive) | 60% (inactive) | 91.9% (inactive) | 54.5% (inactive) | 95.7% (inactive) | 21.5% (inactive) | – | – | – | 112% (inactive) | –
23 | Cn1cc(C(=O)C[n+]2ccccc2)c2ccccc21 | 98.8% (inactive) | 110% (inactive) | 105% (inactive) | – | 105% (inactive) | 90.4% (inactive) | 97.9% (inactive) | 105% (inactive) | 93.2% (inactive) | 114% (inactive) | 101% (inactive) | 98% (inactive) | 99.5% (inactive) | 84.8% (inactive) | 96.6% (inactive) | 97% (inactive) | 104% (inactive) | 65.4% (inactive) | 115% (inactive) | 109% (inactive)
24 | CC1=CC(=O)CCC12CCOC2=O (stereo unspecified) | 86.5% (inactive) | 98.7% (inactive) | 101% (inactive) | 91.3% (inactive) | – | 111% (inactive) | 103% (inactive) | 87% (inactive) | 95.6% (inactive) | 95.9% (inactive) | 95.2% (inactive) | – | 91.3% (inactive) | 91.7% (inactive) | 82.4% (inactive) | 99.1% (inactive) | 125% (inactive) | 91.4% (inactive) | 92% (inactive) | 101% (inactive)

Source: PubChem BioAssay (NCI)
